Reference: PubChem BioAssay (NCATS)
Several values for one entry are separate records, joined by “and”; a condition that tells them apart may be missing. Identical values can stand only once. A number with no mark means an inactive call. Inconclusive results are not listed. Entries that show only a call come without a potency. Activity calls are given as the source filed them. Unless noted, calls come from the whole dose curve; as a rule, active = well fitted curve in the direction sought with a large enough effect; inconclusive = small, poorly fitted or top-dose-only effect, or another doubt; inactive = no such curve, though single readings can be large; an effect the other way counts as inactive or inconclusive.

Legend:
[1] = target: Lysosomal acid glucosylceramidase (Homo sapiens) (UniProt P04062); test: Glucocerebrosidase-p2 (AID 348; in the data active = potency below about 10 µM; note: potency is the fitted concentration of half-maximal effect); details: purified GBA, blue fluorogenic substrate, 40 min
Chain of Lysosomal acid glucosylceramidase (Homo sapiens) (P04062 whole entry, looked up): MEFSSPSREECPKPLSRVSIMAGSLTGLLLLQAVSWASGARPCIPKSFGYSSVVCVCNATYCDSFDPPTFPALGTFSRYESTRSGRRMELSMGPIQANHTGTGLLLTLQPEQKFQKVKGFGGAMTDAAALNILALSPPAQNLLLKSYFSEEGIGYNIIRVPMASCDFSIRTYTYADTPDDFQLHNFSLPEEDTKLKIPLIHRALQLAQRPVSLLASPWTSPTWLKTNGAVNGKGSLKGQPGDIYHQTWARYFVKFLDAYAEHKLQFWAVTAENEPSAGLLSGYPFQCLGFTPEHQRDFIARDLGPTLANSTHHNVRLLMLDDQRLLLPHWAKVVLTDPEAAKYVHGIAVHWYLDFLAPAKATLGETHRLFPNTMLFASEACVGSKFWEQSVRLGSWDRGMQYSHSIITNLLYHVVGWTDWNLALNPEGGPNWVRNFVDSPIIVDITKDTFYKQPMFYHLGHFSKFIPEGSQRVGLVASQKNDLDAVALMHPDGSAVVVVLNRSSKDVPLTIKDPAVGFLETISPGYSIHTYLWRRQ
Procedure, shortened: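 Normal human glucocerebrosidase (0.2 nM) with blue fluorogenic substrate (80 uM final) in citrate/phosphate pH 5.9 with 10mM sodium taurocholate, 0.01% tween-20; 40 min RT, NaOH/glycine stop; fluorescence Ex 365/Em 440; AC50 from a titration from 0.6 nM upwards.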

[2] = AP1 Signaling Pathway (AID 357; active = well fitted curve in either direction with a large enough effect, not every such curve was filed as active;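 note: ME-180 reporter cells stimulated with EGF at its EC50 level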); details: ME-180 AP-1-bla reporter, EGF-induced, beta-lactamase ratio, 5 h; at 7.69 µM (top of the series) unless noted
Procedure, shortened: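 First, ME-180 AP-1-bla cells were cultured overnight at 37 °C in low-serum Opti-MEM. Next, titrated compounds with EC50 EGF were incubated 5 hours. Finally, CCF4 was added for 2.5 hours and the 460/530 nm ratio recorded.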

[3] = NFAT Signaling Pathway (AID 444; active = well fitted curve in either direction with a large enough effect, not every such curve was filed as active;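 note: carbachol stimulus at about its EC50 of 1 µM final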); details: Jurkat NFAT-bla M1, carbachol, beta-lactamase ratio, 5 h; at 7.69 µM (top of the series) unless noted
Procedure, shortened: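 Jurkat cells with NFAT-driven β-lactamase reporter and co-expressed M1 receptor, stimulated with carbachol (final 1 uM, ~EC50), compound titration, 5 h at 37 °C. CCF4 loaded 1 h at RT; 460/530 nm ratio gave %activity and AC50.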

[4] = Stat Signaling Pathway (AID 446; active = well fitted curve in either direction with a large enough effect, not every such curve was filed as active;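 note: ME-180 cervical cancer cells given 40 pM IL-6 alongside compound; SIE-controlled beta-lactamase reporter measured as 460/530 nm FRET emission ratio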); details: ME-180 (cervical carcinoma) SIE beta-lactamase reporter, IL-6 stimulated, 5 h; at 7.69 µM (top of the series) unless noted
Procedure, shortened: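 Overnight-plated ME-180 cells bearing a STAT Inducible Element beta-lactamase reporter; 5 h co-exposure to compound and 40 pM IL-6; values normalized to 300 pM IL-6 and 125 nM JAK inhibitor controls.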

[5] = target: Glucocorticoid receptor (Homo sapiens) (UniProt P04150); test: GR-GFP Redistribution (AID 450;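 active = compounds whose dose series gives a full or clear partial fitted curve of increased nuclear translocation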; note: potency is the fitted concentration of half-maximal effect); details: U2OS GR-GFP nuclear translocation, laser cytometry, 2 h
Chain of Glucocorticoid receptor (Homo sapiens) (P04150 whole entry, looked up, the tested form may be a part): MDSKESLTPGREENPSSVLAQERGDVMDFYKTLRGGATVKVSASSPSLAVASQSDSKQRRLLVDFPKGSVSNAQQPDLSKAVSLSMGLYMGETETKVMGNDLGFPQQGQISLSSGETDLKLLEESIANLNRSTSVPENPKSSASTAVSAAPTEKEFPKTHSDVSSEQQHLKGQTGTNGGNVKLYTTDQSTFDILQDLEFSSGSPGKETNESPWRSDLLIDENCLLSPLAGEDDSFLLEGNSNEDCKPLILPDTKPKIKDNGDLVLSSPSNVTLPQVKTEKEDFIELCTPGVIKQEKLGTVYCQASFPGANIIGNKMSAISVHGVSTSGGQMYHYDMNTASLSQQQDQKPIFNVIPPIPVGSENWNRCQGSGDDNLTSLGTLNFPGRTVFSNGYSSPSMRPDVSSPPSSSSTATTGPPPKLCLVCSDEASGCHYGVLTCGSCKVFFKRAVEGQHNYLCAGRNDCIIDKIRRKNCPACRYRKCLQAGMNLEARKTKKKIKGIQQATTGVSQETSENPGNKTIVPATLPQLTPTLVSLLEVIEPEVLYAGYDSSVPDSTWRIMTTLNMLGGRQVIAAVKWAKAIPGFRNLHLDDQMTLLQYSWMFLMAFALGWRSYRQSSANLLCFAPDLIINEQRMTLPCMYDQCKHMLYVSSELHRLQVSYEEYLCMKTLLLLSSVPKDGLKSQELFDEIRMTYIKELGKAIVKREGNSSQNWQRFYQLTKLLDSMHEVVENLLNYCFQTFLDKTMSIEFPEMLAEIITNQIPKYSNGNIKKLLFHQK

[6] = target: Glucocorticoid receptor (Homo sapiens) (UniProt P04150); test: GR-EFC Redistribution (AID 451; calls by dose curve; note: potency is the fitted concentration of half-maximal effect); details: CHO-K1 GR-EFC translocation, beta-gal luminescence, 2 h
Procedure, shortened: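 CHO-K1 cells expressing nuclear EA and GR-ED fragments of b-gal; compounds titrated up to 46 uM final, 2 h at 37 C. GR nuclear translocation read as complemented b-gal luminescence after 1 h RT detection.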

[7] = target: Mitogen-activated protein kinase 10 (Mus musculus) (UniProt Q61831); test: JNK3 AlphaScreen Assay (AID 530; active = well fitted curve in either direction with a large enough effect, not every such curve was filed as active;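 note: kinase came from lysate of stimulated human HepG2 cells; signal reports phosphorylation of biotinylated GST-cJun 1-79 at Ser73 with 10 µM ATP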); details: JNK3 lysate, c-Jun phosphorylation; series mostly up to 57.1 µM
Procedure, shortened: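 Activity was read by AlphaScreen after JNK3-containing HepG2 lysate (cytokine pre-activated) phosphorylated biotinylated GST-cJun with 10 uM ATP at room temperature. Phospho-Ser73 cJun antibody with Protein-A acceptor beads provided detection.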

[8] = target: 3',5'-cyclic-AMP phosphodiesterase 4B (Homo sapiens) (UniProt Q07343); test: qHTS Assay for Inhibitors of PDE-IV (AID 607; active = well fitted activation curve with a large enough effect in the main read-out, with a control signal flat, not every such curve was filed as active); details: HEK293 ACTOne CNG channel cells, membrane potential fluorescence; series mostly up to 22.9 µM
Chain of 3',5'-cyclic-AMP phosphodiesterase 4B (Homo sapiens) (Q07343 whole entry, looked up): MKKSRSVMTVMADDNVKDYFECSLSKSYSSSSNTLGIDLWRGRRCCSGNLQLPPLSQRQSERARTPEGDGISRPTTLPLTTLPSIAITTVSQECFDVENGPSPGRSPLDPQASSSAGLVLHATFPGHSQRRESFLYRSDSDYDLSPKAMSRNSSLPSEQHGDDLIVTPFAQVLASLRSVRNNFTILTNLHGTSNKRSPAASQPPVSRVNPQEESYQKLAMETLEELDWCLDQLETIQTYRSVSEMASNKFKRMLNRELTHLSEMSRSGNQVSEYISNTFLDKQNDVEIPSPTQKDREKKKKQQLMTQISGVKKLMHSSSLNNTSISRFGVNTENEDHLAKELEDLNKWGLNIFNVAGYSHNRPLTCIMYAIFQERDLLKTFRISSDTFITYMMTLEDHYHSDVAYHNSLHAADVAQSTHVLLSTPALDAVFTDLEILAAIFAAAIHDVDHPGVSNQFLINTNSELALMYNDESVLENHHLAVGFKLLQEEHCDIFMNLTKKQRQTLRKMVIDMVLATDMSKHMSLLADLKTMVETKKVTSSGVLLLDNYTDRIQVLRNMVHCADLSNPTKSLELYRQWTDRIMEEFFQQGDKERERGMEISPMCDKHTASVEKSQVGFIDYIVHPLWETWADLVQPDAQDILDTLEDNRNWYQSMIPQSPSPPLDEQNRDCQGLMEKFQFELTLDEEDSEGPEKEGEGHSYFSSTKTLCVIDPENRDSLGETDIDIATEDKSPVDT
Procedure, shortened: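 Live HEK293 cells with a modified cyclic nucleotide-gated (CNG) channel report intracellular cAMP via membrane-potential dye fluorescence (ex 535/em 590 nm). Endogenous PDE-IV was targeted. Compounds were tested at up to 22.9 uM final; RO 20-1724 100 uM served as control.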

[9] = target: Dual specificity protein kinase CLK4 (Homo sapiens) (UniProt Q9HAZ1); test: qHTS Assay for Inhibitors of CDC-like Kinase 4 (Kinase-Glo Assay) (AID 1770); details: recombinant Clk4, Kinase-Glo ATP depletion luminescence; series mostly up to 66.7 µM; note: nearly all actives have a fitted effect of over 65% in size; note: potency is the fitted concentration of half-maximal effect
Procedure, shortened: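 Recombinant human Clk4 (25 nM) phosphorylated RS repeat peptide (100 uM) with 1 uM ATP in Tris pH 7.5/MgCl2/EGTA/DTT/Triton buffer for 4.5 h at room temperature. Residual ATP was quantified by Kinase-Glo luciferase luminescence.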

[10] = target: Dual specificity protein kinase CLK4 (Homo sapiens) (UniProt Q9HAZ1); test: qHTS Assay for Inhibitors of CDC-like Kinase 4 (ADP-Glo Assay) (AID 1771); details: recombinant CLK4, ADP-Glo luminescence; series mostly up to 80 µM; note: nearly all actives have a fitted effect of over 70% in size; note: potency is the fitted concentration of half-maximal effect
Procedure, shortened: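 ADP production was read by ADP-Glo luminescence after residual ATP depletion, following 1 h room-temperature reaction of 25 nM Clk4, 1 uM ATP and 100 uM RS peptide with MgCl2, EGTA, DTT and Triton X-100.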

[11] = target: Ubiquitin carboxyl-terminal hydrolase 1 (Homo sapiens) (UniProt O94782); test: Inhibitors of USP1/UAF1: Pilot qHTS (AID 504865); details: purified USP1/UAF1, Ub-rhodamine cleavage fluorescence; series mostly up to 54.9 µM;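 note: rhodamine fluorescence freed from ubiquitin-rhodamine substrate followed over time; top concentration of the series differs between compounds; nearly all actives have a fitted effect of over 35% in size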
Chain of Ubiquitin carboxyl-terminal hydrolase 1 (Homo sapiens) (O94782 whole entry, looked up): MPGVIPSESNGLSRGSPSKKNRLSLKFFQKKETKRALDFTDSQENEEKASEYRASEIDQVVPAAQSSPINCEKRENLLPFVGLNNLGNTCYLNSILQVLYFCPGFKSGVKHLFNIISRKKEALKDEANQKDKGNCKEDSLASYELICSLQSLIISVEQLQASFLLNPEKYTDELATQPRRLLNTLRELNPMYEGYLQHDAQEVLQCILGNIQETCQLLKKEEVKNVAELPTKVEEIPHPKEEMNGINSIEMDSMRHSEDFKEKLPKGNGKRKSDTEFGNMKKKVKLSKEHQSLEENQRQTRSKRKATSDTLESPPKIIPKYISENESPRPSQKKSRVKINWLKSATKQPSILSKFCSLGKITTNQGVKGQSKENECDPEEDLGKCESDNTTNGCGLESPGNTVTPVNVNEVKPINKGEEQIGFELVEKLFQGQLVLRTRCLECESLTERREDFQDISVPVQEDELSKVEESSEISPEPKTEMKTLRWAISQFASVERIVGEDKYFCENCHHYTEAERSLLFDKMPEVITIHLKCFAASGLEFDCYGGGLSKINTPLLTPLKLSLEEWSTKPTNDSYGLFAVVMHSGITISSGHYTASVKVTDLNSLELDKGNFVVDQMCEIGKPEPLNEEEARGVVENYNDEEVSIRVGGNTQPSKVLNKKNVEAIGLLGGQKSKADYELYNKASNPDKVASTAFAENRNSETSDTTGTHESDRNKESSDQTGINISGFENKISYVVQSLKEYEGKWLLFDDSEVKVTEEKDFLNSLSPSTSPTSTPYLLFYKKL
Procedure, shortened: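 USP1/UAF1 complex (1nM) preincubated with compound 15 min at room temperature, then Ub-Rho substrate (150nM final) added. Fluorescence read kinetically at 480/540 nm, 6 reads every 60 seconds. Buffer: 50mM HEPES pH 7.8, 0.5mM EDTA, 0.1 mg/ml BSA, 1mM TCEP, 0.01% Tween-20.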

[12] = Primary qHTS for small molecule stabilizers of the endoplasmic reticulum resident proteome: Secreted ER Calcium Modulated Protein (SERCaMP) assay (AID 1508630); details: SH-SY5Y GLuc-SERCaMP (Gaussia luciferase released on ER calcium loss) secretion, thapsigargin, luminescence; series mostly up to 38.4 µM
Procedure, shortened: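 The SH-SY5Y reporter protocol was run at 3 concentrations up to 38.3 uM (primary) or 11 concentrations (follow-up): 16 h compound, 100 nM thapsigargin for 4 h, then extracellular luciferase luminescence.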

[13] = target: Rap guanine nucleotide exchange factor 3 (Homo sapiens) (UniProt O95398); test: Confirmatory qHTS for antagonist of cAMP-regulated guanine nucleotide exchange factor 3 (EPAC1) (AID 1645880); details: EPAC1 Rap1B-BODIPY-GDP exchange, fluorescence; series mostly up to 115 µM; note: nearly all actives have a fitted effect of over 55% in size
Chain of Rap guanine nucleotide exchange factor 3 (Homo sapiens) (O95398 whole entry, looked up): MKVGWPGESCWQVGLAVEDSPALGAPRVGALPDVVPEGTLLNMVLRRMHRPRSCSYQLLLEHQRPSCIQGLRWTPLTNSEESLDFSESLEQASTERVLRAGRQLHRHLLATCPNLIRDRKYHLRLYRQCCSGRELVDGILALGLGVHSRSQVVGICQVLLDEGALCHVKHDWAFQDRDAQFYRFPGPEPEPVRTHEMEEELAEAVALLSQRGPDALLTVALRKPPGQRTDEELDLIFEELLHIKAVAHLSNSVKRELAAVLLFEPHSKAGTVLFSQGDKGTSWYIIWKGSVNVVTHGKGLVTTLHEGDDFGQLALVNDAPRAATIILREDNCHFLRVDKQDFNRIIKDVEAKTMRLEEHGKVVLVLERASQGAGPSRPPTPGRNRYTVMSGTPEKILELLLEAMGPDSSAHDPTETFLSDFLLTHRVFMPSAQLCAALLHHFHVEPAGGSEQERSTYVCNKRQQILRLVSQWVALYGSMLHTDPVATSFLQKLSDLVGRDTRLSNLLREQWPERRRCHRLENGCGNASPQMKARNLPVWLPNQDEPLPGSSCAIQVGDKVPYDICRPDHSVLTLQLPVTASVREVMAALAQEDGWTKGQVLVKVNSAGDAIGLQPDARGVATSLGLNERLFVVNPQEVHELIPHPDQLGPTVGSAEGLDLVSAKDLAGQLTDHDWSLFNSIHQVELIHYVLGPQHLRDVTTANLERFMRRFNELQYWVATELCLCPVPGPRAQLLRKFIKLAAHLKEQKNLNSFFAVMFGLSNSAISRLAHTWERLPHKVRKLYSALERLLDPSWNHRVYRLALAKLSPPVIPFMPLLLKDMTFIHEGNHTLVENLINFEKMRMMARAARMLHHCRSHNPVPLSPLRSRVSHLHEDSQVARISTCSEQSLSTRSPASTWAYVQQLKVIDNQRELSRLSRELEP
Procedure, shortened: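 Released BODIPY-GDP fluoresces less than Rap1-bound BODIPY-GDP; the signal is followed at 480/540 nm at 5-min intervals over 30 min, after 5 min at room temperature. Reactions contain 100 nM EPAC1, 250 nM RAP1B-BODIPY-GDP and 50 uM GDP; results are normalized to ATA and DMSO.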

[14] = target: Rap guanine nucleotide exchange factor 4 (Homo sapiens) (UniProt Q8WZA2); test: Confirmatory qHTS for antagonist of cAMP-regulated guanine nucleotide exchange factor 4 (EPAC2) (AID 1645885); details: EPAC2 Rap1B-BODIPY-GDP exchange fluorescence, biochemical; series mostly up to 114 µM; note: nearly all actives have a fitted effect of over 25% in size; note: potency is the fitted concentration of half-maximal effect
[15] = target: Dual specificity protein kinase CLK4 (Homo sapiens) (UniProt Q9HAZ1); test: qHTS Assay for Inhibitors of CDC-like Kinase 4 (ADP-FP Assay) (AID 1795); details: Transcreener ADP fluorescence polarization; series mostly up to 50 µM; note: nearly all actives have a fitted effect of over 60% in size
Procedure, shortened: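 Recombinant human Clk4 (6.25 nM) phosphorylated RS repeat peptide (100 uM) with 1 uM ATP in Tris pH 7.5/MgCl2/EGTA/DTT/Triton buffer for one hour. ADP was quantified by Transcreener competitive fluorescence polarization against an ADP calibration curve.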

[16] = target: Rap guanine nucleotide exchange factor 4 (Homo sapiens) (UniProt Q8WZA2); test: Confirmatory qHTS for agonist of cAMP-regulated guanine nucleotide exchange factor 4 (EPAC2) (AID 1645884); details: EPAC2 GEF activity, Rap1B-BODIPY-GDP fluorescence; series mostly up to 154 µM;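 note: nucleotide exchange releases bodipy-GDP from Rap1 and this lowers its fluorescence; nearly all actives have a fitted effect of over 65% in size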; note: potency is the fitted concentration of half-maximal effect
[17] = target: Cytochrome P450 1A2 (Homo sapiens) (UniProt P05177); test: p450-cyp1a2 (AID 410; calls by dose curve; note: potency is the fitted concentration of half-maximal effect); details: recombinant CYP1A2, luciferin-ME demethylation, luminescence; series mostly up to 57 µM
Chain of Cytochrome P450 1A2 (Homo sapiens) (P05177 whole entry, looked up): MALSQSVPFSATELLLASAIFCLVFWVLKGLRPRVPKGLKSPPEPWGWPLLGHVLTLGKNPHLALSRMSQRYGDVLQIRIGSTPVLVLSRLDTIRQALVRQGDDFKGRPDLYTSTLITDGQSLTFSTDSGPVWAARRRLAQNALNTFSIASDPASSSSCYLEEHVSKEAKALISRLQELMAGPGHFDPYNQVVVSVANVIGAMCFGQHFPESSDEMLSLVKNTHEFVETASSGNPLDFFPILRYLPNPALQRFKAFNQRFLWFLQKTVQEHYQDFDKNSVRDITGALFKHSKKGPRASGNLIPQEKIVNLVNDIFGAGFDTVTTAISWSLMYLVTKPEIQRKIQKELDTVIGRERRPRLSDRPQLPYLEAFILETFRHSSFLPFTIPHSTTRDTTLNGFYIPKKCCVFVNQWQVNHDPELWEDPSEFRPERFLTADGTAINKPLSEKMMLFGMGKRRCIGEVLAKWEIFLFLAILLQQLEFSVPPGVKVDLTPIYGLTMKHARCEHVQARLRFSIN
Procedure, shortened: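 Luminescent demethylation readout: Luciferin-ME (100uM, equal to Km) turned over by 20nM CYP1A2 for 60 min at room temperature after NADPH regeneration addition, following 10 min compound preincubation. Normalization used 57 uM furafylline as full inhibition.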

[18] = target: Cytochrome P450 3A4 (Homo sapiens) (UniProt P08684); test: qHTS Assay for Activators of Cytochrome P450 3A4 (AID 885); details: recombinant CYP3A4, Luciferin-PPXE luminescence, 60 min; series mostly up to 57.1 µM; note: nearly all actives have a fitted effect of over 65% in size
Chain of Cytochrome P450 3A4 (Homo sapiens) (P08684 whole entry, looked up): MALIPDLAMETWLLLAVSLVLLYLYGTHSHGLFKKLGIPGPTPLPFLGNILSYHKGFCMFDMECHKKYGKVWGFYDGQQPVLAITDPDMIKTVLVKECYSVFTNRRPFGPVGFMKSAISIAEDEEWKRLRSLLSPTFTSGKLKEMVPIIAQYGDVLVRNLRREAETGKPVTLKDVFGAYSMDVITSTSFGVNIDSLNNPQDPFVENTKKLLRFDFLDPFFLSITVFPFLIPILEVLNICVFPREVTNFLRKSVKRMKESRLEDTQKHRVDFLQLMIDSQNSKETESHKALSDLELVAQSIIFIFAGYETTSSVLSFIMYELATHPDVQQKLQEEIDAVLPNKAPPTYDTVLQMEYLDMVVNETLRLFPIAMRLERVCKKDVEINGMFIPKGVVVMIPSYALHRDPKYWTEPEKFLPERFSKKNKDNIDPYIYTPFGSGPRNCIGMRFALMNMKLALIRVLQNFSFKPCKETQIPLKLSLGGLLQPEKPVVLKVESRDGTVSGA
Procedure, shortened: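 Using 20nM recombinant human CYP3A4 in potassium phosphate (200mM), substrate Luciferin-PPXE at 25uM, luminescent luciferin detection followed a 60-min RT NADPH reaction; data scaled to 57 uM ketoconazole.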

[19] = target: Rap guanine nucleotide exchange factor 3 (Homo sapiens) (UniProt O95398); test: Confirmatory qHTS for agonist of cAMP-regulated guanine nucleotide exchange factor 3 (EPAC1) (AID 1645881); details: EPAC1 Rap1B BODIPY-GDP exchange fluorescence; series mostly up to 154 µM;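 note: EPAC1 catalysed release of BODIPY-GDP from Rap1B seen as fluorescence loss; nearly all actives have a fitted effect of over 75% in size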

Structure (SMILES) | Potency [1] | activity change, negative = inhibition [2] | activity change, negative = inhibition [3] | activity, negative = inhibition [4] | Potency [5] | Potency [6] | Potency [7] | Potency [8] | Potency [9] | Potency [10] | Potency [11] | outcome [12] | Potency [13] | Potency [14] | Potency [15] | Potency [16] | Potency [17] | Potency [18] | Potency [19]
COCCn1c(=O)c(-c2cccs2)nc2cnc(N3CCOCC3)nc21 | > 11.4 µM | -6.06% | 2.93% | -8.84% | > 9.22 µM | > 46 µM | inactive | inactive | inactive | inactive | inactive | inactive | inactive | inactive | – | – | – | – | –
N#CCCn1c(=O)c(-c2ccc(Cl)cc2)nc2cnc(Nc3ccccc3)nc21 | > 11.4 µM | -28% | – | -24.6% | > 9.22 µM | > 46 µM | inactive | inactive | inactive | inactive | inactive | inactive | inactive | inactive | inactive | 79.3 µM (active) | – | – | –
COCCn1c(=O)c(-c2cc(F)cc(F)c2)nc2cnc(Nc3cccc(OC)c3)nc21 | – | -16% | -16.5% | -3.85% | > 9.22 µM | > 46 µM | inactive | inactive | – | – | – | inactive | inactive | inactive | – | – | 2.51 µM (active) | inactive | inactive
COc1cccc(Cn2c(=O)c(-c3ccc(Cl)cc3)nc3cnc(N4CCNCC4)nc32)c1 | > 11.4 µM | – | – | – | > 9.22 µM | > 46 µM | – | inactive | inactive | inactive | inactive | inactive | – | 39.3 µM (active) | inactive | – | – | inactive | inactive
COc1cccc(-c2cc(NCc3ccc(OC)cc3OC)ncn2)c1 | > 11.4 µM | – | -8.15% | -9.18% | > 46 µM | > 46 µM | inactive | inactive | 31.6 µM (active) | – | inactive | inactive | inactive | – | inactive | – | 2 µM (active) | inactive | inactive
COc1ccc(-c2nc3cnc(Nc4cccc(OC)c4)nc3n(Cc3cccs3)c2=O)cc1 | > 11.4 µM | – | – | – | > 9.22 µM | – | inactive | inactive | – | inactive | inactive | inactive | – | 44.1 µM (active) | inactive | inactive | inactive | inactive | inactive
Cc1c(CC(C)(C)C(=O)O)n(Cc2ccc(Cl)cc2)c2ccc(F)cc12 | – | -22.4% [at 38 µM] | – | -0.406% [at 38 µM] | > 46 µM | > 46 µM | inactive | inactive | – | – | – | inactive | – | 27.8 µM (active) | – | inactive | 12.6 µM (active) and 15.8 µM (active) | inactive | inactive
COc1ccccc1CNc1nc(-c2cccc(C#N)c2)nc2ccccc12 | – | – | – | -22% | > 46 µM | > 46 µM | inactive | – | – | – | – | inactive | inactive | inactive | inactive | – | 1.26 µM (active) | inactive | inactive
COc1ccc(CNc2nc(-c3ccc4c(c3)OCO4)nc3ccccc23)c(OC)c1 | > 11.4 µM | 0.828% | – | 2.14% | > 46 µM | > 46 µM | inactive | inactive | inactive | inactive | inactive | inactive | – | inactive | – | inactive | 3.98 µM (active) | inactive | inactive
COCCn1c(=O)c(-c2cccs2)nc2cnc(Nc3ccccc3)nc21 | > 11.4 µM | 5.47% | – | 14.8% | > 9.22 µM | – | inactive | – | – | – | – | inactive | inactive | inactive | – | – | – | – | inactive
O=c1c(-c2ccc(F)cc2)nc2cnc(Nc3ccccc3)nc2n1Cc1cccs1 | > 11.4 µM | -11.9% | – | – | – | > 46 µM | inactive | inactive | – | – | – | inactive | inactive | inactive | – | – | 2 µM (active) | – | –
COc1cccc(Cn2c(=O)c(-c3cccs3)nc3cnc(Nc4cccc(OC)c4)nc32)c1 | > 11.4 µM | -17.2% | – | 26.3% | > 9.22 µM | > 46 µM | inactive | – | – | – | – | inactive | inactive | inactive | – | – | 2.51 µM (active) | inactive | –
COc1ccc(C(=O)N2CCC3(CCN(Cc4cc(C(F)(F)F)cc(C(F)(F)F)c4)CC3)CC2)cc1 | > 11.4 µM | 7.47% | 19.2% | -6.24% | – | > 46 µM | inactive | inactive | – | – | – | inactive | – | 35 µM (active) | – | inactive | inactive | inactive | inactive
COc1ccc(CNc2ccnc(-c3cccc(C#N)c3)n2)c(OC)c1 | – | – | – | – | > 46 µM | > 46 µM | inactive | – | 15.8 µM (active) | 10 µM (active) | inactive | inactive | – | – | – | inactive | 2.51 µM (active) | inactive | inactive
